The values that follow come from PubChem BioAssay (NCI).

Some test systems named below: SK-MEL-2 melanoma; EKVX NSCLC; SN12C renal; UO-31 renal; TK-10 renal; ACHN renal; CAKI-1 renal; CCRF-CEM leukemia; MOLT-4 leukemia; SR leukemia; RPMI-8226 leukemia; OVCAR-8 ovarian; OVCAR-5 ovarian; OVCAR-4 ovarian; SK-OV-3 ovarian; IGROV1 ovarian; OVCAR-3 ovarian; HS 578T breast; NCI/ADR-RES ovarian; A498 renal.
What all share (assay): NCI-60 one-dose screen, 48 h (100 = growth as untreated, 0 = no growth, -100 = all killed)
Conditions in all cases: 10 µM unless noted

This is part of a sample that, as a whole, favours compounds with a hit. Of some 83,000 tested, about 20% had one in any assay.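 Interpretation: 100, growth as untreated; towards 0, rising growth inhibition; 0, no net growth; 0 to -100, cell death. Compounds scoring below 10 were considered active.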 Unmarked numbers belong to inactive results. The source made the active and inactive calls.

On to `COc1ccc2nc(NC(=O)CN3CCn4c(nnc4C(F)(F)F)C3)sc2c1`, for which the growth in the test on SK-MEL-2 melanoma was 106%; with EKVX NSCLC, 73.1%; in the test on SN12C renal, 92.2%; in the test on UO-31 renal, 80.6%; in the test on TK-10 renal, 97.5%; with ACHN renal it was 90.7%. The growth in the test with CAKI-1 renal was 77.7%; with CCRF-CEM leukemia it was 86.5%; in the test on MOLT-4 leukemia it was 95.8%; in the test on SR leukemia, 87.8%; in the test on RPMI-8226 leukemia, 90%; with OVCAR-8 ovarian, 96.5%. In addition, the growth was 97.9% in the test on OVCAR-5 ovarian; 104% with OVCAR-4 ovarian; 105% in the test on SK-OV-3 ovarian; 92.8% with IGROV1 ovarian; 93.7% with OVCAR-3 ovarian; 97% in the test on HS 578T breast. Further, the growth in the test with NCI/ADR-RES ovarian is 93.6%.
`O=C1C2C(C(=O)N1CC[Se][Se]CCN1C(=O)C3C(C1=O)[C@H]1C=C[C@@H]3C1)[C@H]1C=C[C@@H]2C1` (stereo not given in full): the growth is -53.3% (active) in the test with SK-MEL-2 melanoma; -56% (active) with EKVX NSCLC; 3.39% (active) with SN12C renal; -84.4% (active) with UO-31 renal; -70.2% (active) in the test with TK-10 renal; -52.2% (active) with ACHN renal. Moreover, the growth is -87.7% (active) in the test on CAKI-1 renal; 2.3% (active) in the test on CCRF-CEM leukemia; 1.28% (active) in the test with MOLT-4 leukemia; 4.3% (active) in the test with SR leukemia; -43.7% (active) in the test with RPMI-8226 leukemia; -80.7% (active) with OVCAR-8 ovarian. In addition, the growth in the test on OVCAR-5 ovarian was -15.4% (active); in the test with OVCAR-4 ovarian, -33.3% (active); in the test on SK-OV-3 ovarian, -50% (active); in the test on IGROV1 ovarian, -47.2% (active); in the test with OVCAR-3 ovarian, -58% (active); in the test on HS 578T breast, -11.4% (active). Besides, the growth in the test on NCI/ADR-RES ovarian was -10.9% (active).
Turning to `Nc1nc(Nc2ccccc2SSc2ccccc2Nc2nc(N)nc(C(Cl)(Cl)Cl)n2)nc(C(Cl)(Cl)Cl)n1`, the growth is 72.3% in the test with SK-MEL-2 melanoma; 67.5% in the test on EKVX NSCLC; 19.3% in the test with SN12C renal; -38.5% (active) in the test with UO-31 renal; 116% in the test on TK-10 renal; -25.3% (active) in the test on ACHN renal. Besides, the growth in the test with CAKI-1 renal was 52.2%; in the test on CCRF-CEM leukemia, 45.5%; in the test on MOLT-4 leukemia, 46.7%; in the test on SR leukemia, 14.8%; in the test with RPMI-8226 leukemia it was 36.1%; in the test on OVCAR-8 ovarian, 47.9%. Also, the growth in the test on OVCAR-5 ovarian was 82%; in the test with OVCAR-4 ovarian, 65.3%; in the test with SK-OV-3 ovarian it was 121%; with IGROV1 ovarian, 37%; with OVCAR-3 ovarian, 64.6%; with HS 578T breast it was 73.4%. In addition, the growth with NCI/ADR-RES ovarian was 48.9%.
`Cc1cc(C(=O)Nc2ccc3cc(CN4CCOCC4)ccc3n2)c(C)n1-c1ccccc1`: the growth in the test with SK-MEL-2 melanoma was 16.6%; in the test with EKVX NSCLC it was 44.9%; with SN12C renal it was 73%; with UO-31 renal it was 53.3%; in the test on TK-10 renal it was 70.4%; with ACHN renal, 50.5%. Also, the growth in the test with CAKI-1 renal is 49.7%; in the test with A498 renal it was 79.8%; with CCRF-CEM leukemia it was 8.79% (active); with MOLT-4 leukemia it was -17.4% (active); in the test on RPMI-8226 leukemia it was -21% (active); with OVCAR-8 ovarian it was 4.27% (active). Further, the growth is 83.1% in the test on OVCAR-5 ovarian; 81.1% in the test with SK-OV-3 ovarian; 66.4% in the test on IGROV1 ovarian; 26.7% with OVCAR-3 ovarian; 82.3% with HS 578T breast; -5.82% (active) with NCI/ADR-RES ovarian.
`N#Cc1c(-c2ccccc2)cc(-c2ccccc2)n(CC(=O)O)c1=O`: the growth is 28% in the test on SK-MEL-2 melanoma; 81.4% in the test on EKVX NSCLC; 70% with SN12C renal; 68.9% in the test on UO-31 renal; 84.2% in the test on TK-10 renal; 76.1% in the test with ACHN renal. For the same compound, the growth is 47.3% in the test on CAKI-1 renal; 56.3% in the test with CCRF-CEM leukemia; 63.8% in the test with MOLT-4 leukemia; 25% with SR leukemia; 50.4% in the test on RPMI-8226 leukemia; 57.1% in the test with OVCAR-8 ovarian. Besides, the growth in the test on OVCAR-5 ovarian is 94.4%; in the test with OVCAR-4 ovarian, 93%; with SK-OV-3 ovarian, 99.9%; in the test on IGROV1 ovarian, 61.4%; in the test on OVCAR-3 ovarian, 17.7%; with HS 578T breast, 51.6%.
Take `Cc1c2oc3c(C)ccc(C(=O)OC(C)C4NC(=O)C(C(C)C)N(C)C(=O)CN(C)C(=O)C5CCCN5C(=O)C(C(C)C)NC4=O)c3nc-2c(C(=O)OC(C)C2NC(=O)C(C(C)C)N(C)C(=O)CN(C)C(=O)C3CCCN3C(=O)C(C(C)C)NC2=O)c(N)c1=O` (stereo not given): the growth with SK-MEL-2 melanoma was -64.8% (active); in the test with EKVX NSCLC, 5.92% (active); with SN12C renal it was 7.77% (active); with UO-31 renal it was -8.49% (active); in the test on TK-10 renal, -7.83% (active); in the test on ACHN renal, 1.27% (active). In addition, the growth with CAKI-1 renal is 3.24% (active); in the test on A498 renal it was -75.4% (active); with CCRF-CEM leukemia it was 18.4%; with OVCAR-5 ovarian, 14.6%; in the test on SK-OV-3 ovarian, 22.5%; in the test with OVCAR-3 ovarian, 5.3% (active). Further, the growth is -2.72% (active) in the test on HS 578T breast and 16.9% with NCI/ADR-RES ovarian.
For the compound `CC[C@@H](C)/C=C(C)/C=C/C(=O)c1c(O)c(-c2ccc(O)cc2)cn(OC2CC(=O)CCC(C)OC(=O)CC2O)c1=O` (stereo not given in full), the growth is 19.8% with SK-MEL-2 melanoma; 5.02% (active) with EKVX NSCLC; 17.5% with SN12C renal; -15.5% (active) with UO-31 renal; 43.1% in the test with TK-10 renal; 0.984% (active) in the test with ACHN renal. Further, the growth in the test with CAKI-1 renal was -17.1% (active); with A498 renal it was 28.7%; in the test with CCRF-CEM leukemia it was 2.11% (active); in the test on MOLT-4 leukemia, 6.27% (active); with SR leukemia, 7.95% (active); in the test with OVCAR-8 ovarian, 17.5%. Also, the growth was 53.8% in the test on OVCAR-5 ovarian; 4.73% (active) with IGROV1 ovarian; 18.7% with OVCAR-3 ovarian; 35.1% with HS 578T breast; 5.21% (active) in the test on NCI/ADR-RES ovarian.
`CC1CN(/N=C/c2ccc([N+](=O)[O-])o2)C(=N)O1` (stereo not given): the growth is 123% with SK-MEL-2 melanoma; 104% in the test on EKVX NSCLC; 91% in the test with SN12C renal; 73.9% with UO-31 renal; 105% in the test on TK-10 renal; 92.9% in the test with ACHN renal. For the same compound, the growth was 96.4% with CAKI-1 renal; 112% with CCRF-CEM leukemia; 107% in the test on MOLT-4 leukemia; 107% in the test with SR leukemia; 97.4% with RPMI-8226 leukemia; 96.6% in the test with OVCAR-8 ovarian. For the same compound, the growth in the test with OVCAR-5 ovarian was 106%; with OVCAR-4 ovarian, 101%; in the test with SK-OV-3 ovarian, 118%; in the test with IGROV1 ovarian, 98.3%; with OVCAR-3 ovarian, 105%; in the test with HS 578T breast, 105%. For the same compound, the growth in the test on NCI/ADR-RES ovarian was 101%.
On to `O=Nc1c2cccnc2n2nnc3ccc(Cl)cc3c12`, for which the growth in the test on SK-MEL-2 melanoma is 57.1%; in the test on EKVX NSCLC, 77.4%; in the test with SN12C renal, 56.5%; with UO-31 renal, -37.4% (active); with TK-10 renal, 16.5%; in the test with ACHN renal, -49.8% (active). Moreover, the growth in the test on CAKI-1 renal was 5.93% (active); with A498 renal, 88.3%; with CCRF-CEM leukemia, -60.5% (active); with MOLT-4 leukemia it was -54.3% (active); with RPMI-8226 leukemia, -63.1% (active); with OVCAR-8 ovarian, -26.8% (active). In addition, the growth with OVCAR-4 ovarian is -27.7% (active); with SK-OV-3 ovarian it was 92.2%; in the test with OVCAR-3 ovarian, -29.5% (active); with HS 578T breast, 70%; in the test with NCI/ADR-RES ovarian, 54.8%.
